HIV Env fusion – inhibitors of HIV-1 Env-driven cell-cell fusion, primary screen, HeLa-JRFL effector, CEM21 target cells, luciferase; inhibition, % at 12.3 µM; 360,000 compounds, 1.1% hits; AID 651610, 2012;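 active means mean replicate inhibition score of at least 50 and every replicate individually at or above 50; inconclusive means only one of the two criteria met; inactive means mean below 50 and not all replicates reaching 50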
esBAF inh – Bmi1 luciferase reporter increase in mESCs, primary screen, esBAF inhibitor project, mouse ES cells, Bmi1 luciferase knock-in, single point. 24 h; 100% = twice the neutral-well signal. reporter increase, % at 12.5 µM. 350,000 compounds, 2% hits. AID 602393, 2012; in the data active means activation above about 40%; inconclusive means no clear call, values can overlap the other calls;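 further: a rise in the Bmi1 reporter signal indicates esBAF inhibition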
Wnt bcat act – Wnt/beta-catenin pathway activators, primary screen, cell-based, plate reader, single point; Wnt/beta-catenin reporter cell assay, activator; activation, % at 9.35 µM; 300,000 compounds, 1.2% hits; AID 743398, 2014; in the data active means activation above about 30%, passing the limit was not always enough; inconclusive means no clear call, values can overlap the other calls
miR122 inh – miR-122 Renilla sensor signal increase in Huh7, primary screen, miR-122 inhibitor project, cell-based, single point, plate reader. Huh7 miR-122 Renilla luciferase sensor, 48 h; neutral wells = 0, positive control = 100. activation (reporter increase), % at 12.5 µM. 340,000 compounds, 0.3% hits. AID 602342, 2012;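 active means mean replicate activation score at least 90 and every replicate individually at or above 90; inconclusive means only one of the two criteria met; inactive means neither criterion met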;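 further: higher luciferase means less miR-122 activity so hits act as miR-122 inhibitors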
MITF TRPM1 HTS – activators of MITF-driven TRPM1 promoter reporter, primary screen, cell-based, SK-MEL-5, luciferase, single point; activation, % at 12.5 µM; SK-MEL-5 TRPM1-promoter luciferase, 24 h; % of positive control, neutral wells = 0; AID 588334, 2011; 300,000 compounds, 0.75% hits;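 active means mean activation of at least 80% with every replicate also reaching 80%; inconclusive means mean reaches 80% but some replicate falls short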
Hits are given with their value; [ ] = dose if it differs, or a comment. A selection: hits, their analogues and other compounds. The true share with any hit is near 3.4%.

How did Cc1ccc(-c2nnc(SCC(=O)Nc3ccccc3F)o2)cc1 do in these assays?
HIV Env fusion: 66; esBAF inh: inactive; Wnt bcat act: inactive; MITF TRPM1 HTS: inactive

How did COc1ccc(OCC(=O)Nc2ccc(N3CCN(C(=O)c4ccccc4)CC3)c(Cl)c2)cc1 do in these assays?
HIV Env fusion: 62; esBAF inh: inactive; Wnt bcat act: inactive; MITF TRPM1 HTS: inactive

What do the screens show for `Cc1ccc(S(=O)(=O)N(C)C[C@H]2Oc3ccc(NC(=O)Nc4ccc(C(F)(F)F)cc4)cc3CC(=O)N([C@@H](C)CO)C[C@H]2C)cc1`?
HIV Env fusion: 94[16.7 µM]; esBAF inh: inactive; miR122 inh: inactive

Results for CCc1cc2c(=O)c(-c3ccc4c(c3)OCCO4)coc2cc1OC(=O)c1ccco1 ?
HIV Env fusion: inactive; esBAF inh: inactive; Wnt bcat act: 67; miR122 inh: inactive

What do the screens show for `CC(C)Cc1nnc(NC(=O)C23CC4CC(CC(C4)C2)C3)s1`?
HIV Env fusion: inactive; esBAF inh: inactive; Wnt bcat act: inactive; MITF TRPM1 HTS: inactive

Results for C[C@H](CO)N1C[C@H](C)[C@@H](CN(C)Cc2ccc(C(=O)Nc3ccccc3N)cc2)Oc2ccc(N(C)C)cc2CC1=O ?
HIV Env fusion: inactive; esBAF inh: inactive; miR122 inh: inactive

Results for C/C(=C\c1ccccc1)C(=O)Nc1ccc(Cl)cn1 ?
HIV Env fusion: inactive; esBAF inh: inactive; Wnt bcat act: 33; miR122 inh: inactive

Results for Cc1ccccc1C(=O)Nc1ccc2c(c1)CCCN2C(=O)c1cccs1 ?
HIV Env fusion: inactive; esBAF inh: inactive; Wnt bcat act: inactive; miR122 inh: inactive; MITF TRPM1 HTS: inactive

Results for CO[C@H]1CN(C)C(=O)c2cc(NC(=O)NC3CCCCC3)ccc2OC[C@@H](C)N(C(C)=O)C[C@H]1C ?
esBAF inh: inactive; miR122 inh: inactive

Results for C[C@H](CO)N1C[C@H](C)[C@H](CN(C)C(=O)Nc2ccccc2)Oc2ncc(C#CC3CC3)cc2C1=O ?
HIV Env fusion: inactive; esBAF inh: inactive; miR122 inh: inactive

How did C[C@@H]1CN([C@@H](C)CO)C(=O)CCCn2cc(nn2)CO[C@@H]1CN(C)C(=O)NC1CCCC1 do in these assays?
HIV Env fusion: inactive; esBAF inh: inactive; miR122 inh: inactive

How did O=C(C[C@@H]1C[C@@H]2c3cc(NS(=O)(=O)c4ccc(F)cc4)ccc3O[C@@H]2[C@@H](CO)O1)NCCc1ccccc1 do in these assays?
HIV Env fusion: inactive; esBAF inh: inactive; miR122 inh: inactive

How did O=C(C[C@@H]1CC[C@@H](NC(=O)c2ccc3c(c2)OCO3)[C@@H](CO)O1)NCc1ccc(F)cc1 do in these assays?
HIV Env fusion: inactive; esBAF inh: inactive

What do the screens show for `CNC[C@@H]1Oc2cc(C#CCC(C)C)ccc2S(=O)(=O)N([C@@H](C)CO)C[C@H]1C`?
HIV Env fusion: inactive; esBAF inh: inactive; miR122 inh: inactive

Results for COCc1c(C#N)c(NCc2cc(OC)c(OC)c(OC)c2)nc(C)c1[N+](=O)[O-] ?
HIV Env fusion: 57; Wnt bcat act: inactive; MITF TRPM1 HTS: inactive

What do the screens show for `O=c1[nH]c(=O)n([C@H]2C[C@H](O)[C@@H](CO)O2)cc1F`?
HIV Env fusion: 70.3; esBAF inh: inactive; Wnt bcat act: inactive; miR122 inh: inactive; MITF TRPM1 HTS: inactive

How did Cc1cc(C)n(CC(=O)O)c(=O)c1[N+](=O)[O-] do in these assays?
HIV Env fusion: inactive; Wnt bcat act: 35; miR122 inh: inactive; MITF TRPM1 HTS: inactive

Results for CCOc1ccc2nc(N3CCOCC3)nc(C)c2c1 ?
esBAF inh: inactive; miR122 inh: inactive; MITF TRPM1 HTS: 98.8

What do the screens show for `COc1ccc(NC(=O)c2oc3ccccc3c2C)cn1`?
HIV Env fusion: inactive; esBAF inh: 43; Wnt bcat act: inactive; MITF TRPM1 HTS: inactive

Results for Cc1ccc(O)c(NC(=O)C2CCCCC2)c1 ?
HIV Env fusion: inactive; Wnt bcat act: inactive; MITF TRPM1 HTS: inactive

How did Cc1cccc(-n2nc(C)cc2N)c1 do in these assays?
HIV Env fusion: inactive; esBAF inh: inactive; miR122 inh: inactive; MITF TRPM1 HTS: inactive

What do the screens show for `COc1ccc(-n2ncc(S(=O)(=O)c3ccccc3)c2-c2ccc(Cl)cc2)cc1`?
HIV Env fusion: 60.5; esBAF inh: inactive; Wnt bcat act: inactive; miR122 inh: inactive

What do the screens show for `O=C(Nc1ccc(Cl)cc1)c1ccc2snnc2c1`?
HIV Env fusion: inactive; esBAF inh: 56.7; Wnt bcat act: inactive; miR122 inh: inactive; MITF TRPM1 HTS: inactive

How did c1ccc2sc(-c3ccncc3)nc2c1 do in these assays?
HIV Env fusion: inactive; Wnt bcat act: 42.5; MITF TRPM1 HTS: inactive

What do the screens show for `COCC(=O)N1C[C@@H](C)[C@H](OC)CN(C)C(=O)c2cc(NC(=O)c3ccccc3)ccc2OC[C@@H]1C`?
esBAF inh: inactive

Results for CCOc1ccc(NS(=O)(=O)c2cc(NC(=O)CCC(=O)c3cccs3)ccc2Cl)cc1 ?
HIV Env fusion: inactive; Wnt bcat act: inactive; MITF TRPM1 HTS: inactive

What do the screens show for `CSc1ccc(-c2nnn(Cc3ccc(C)cc3)n2)cc1`?
miR122 inh: inactive; MITF TRPM1 HTS: 94

How did CCC(C)[C@@H](CN(N=O)[C@@H](Cc1ccccc1)CN(C)N=O)N(CCc1ccccc1)N=O (stereo partly specified) do in these assays?
esBAF inh: inactive; miR122 inh: inactive; MITF TRPM1 HTS: inactive

Results for Cc1ccc(C(=O)Nc2ccc(C(=O)/C=C/c3cccs3)cc2)cc1 ?
HIV Env fusion: inactive; esBAF inh: 69.3; Wnt bcat act: inactive; miR122 inh: inactive

How did O=C(Nc1cc(Cl)cc(Cl)c1)C1CCC(=O)N1Cc1ccccc1Cl (stereo unspecified) do in these assays?
HIV Env fusion: 53; esBAF inh: inactive; Wnt bcat act: inactive; miR122 inh: inactive; MITF TRPM1 HTS: inactive

What do the screens show for `CC1OC1c1ccc(-c2ccc(C3OC3C)cc2)cc1` (stereo unspecified)?
esBAF inh: 77; Wnt bcat act: inactive; MITF TRPM1 HTS: 90

What do the screens show for `O=C(CSc1nnc(-c2cccnc2)o1)Nc1cccc(F)c1`?
esBAF inh: 61; Wnt bcat act: inactive; MITF TRPM1 HTS: inactive

How did C[C@H](CO)N1C[C@H](C)[C@@H](CN(C)Cc2ccc(C(F)(F)F)cc2)Oc2ccc(N(C)C)cc2C1=O do in these assays?
HIV Env fusion: inconclusive; esBAF inh: inactive; miR122 inh: 98[16.7 µM]

How did O=C(C[C@@H]1C[C@H]2c3cc(NS(=O)(=O)c4ccc(F)cc4)ccc3O[C@H]2[C@H](CO)O1)NCc1ccc(Oc2ccccc2)cc1 do in these assays?
HIV Env fusion: inactive; esBAF inh: inactive; miR122 inh: 150.2[16.7 µM]

How did CC(C)NC(=O)N(C)C[C@H]1Oc2ncc(-c3cncnc3)cc2C(=O)N([C@H](C)CO)C[C@@H]1C do in these assays?
HIV Env fusion: inactive; esBAF inh: inactive

What do the screens show for `CCOC(=O)N1CCC2(CC1)CC(=O)c1c(ccc3oc(C(=O)O)c(C)c13)O2`?
esBAF inh: inactive; miR122 inh: inactive; MITF TRPM1 HTS: inactive

From PubChem
